Laboratory results published in PubChem BioAssay (Tox21).
“And” between values parts separate entries of the source, which are not always exact repeats. Equal values may be shown once. Results filed as inconclusive are left out. Where a call stands in place of a potency, no number is given. Some structures have more than one record in an assay (separate samples or runs), and their calls can disagree. The source made the active and inactive calls. Unless noted, the call rests on the fitted dose curve; in most records, active means well fitted curve in the direction sought with a large enough effect in the repeat runs; inconclusive means weak or mixed curves; inactive means no such curve, though single readings can be large; an effect the other way counts as inactive or inconclusive.

How the values were obtained:
[1] = qHTS assay for small molecule agonists of the p53 signaling pathway (AID 651631; calls by dose curve; further: nearly all actives have a fitted effect of over 15% in size; further: potency means the concentration at half of the fitted maximal effect)
Method in brief: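 HCT-116 cells carrying a beta-lactamase reporter under p53 response elements were dosed with compound for 16 h at 37 °C. LiveBLAzer B/G FRET substrate was then added for 2 h at room temperature, and fluorescence intensity was read to detect pathway agonism.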

[2] = qHTS assay for small molecules that induce genotoxicity in human embryonic kidney cells expressing luciferase-tagged ATAD5 (AID 651632); further: nearly all actives have a fitted effect of over 15% in size; further: potency means the concentration at half of the fitted maximal effect
Method in brief: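 Reporter cells (HEK293T) express luciferase-tagged ATAD5, a protein that accumulates after DNA damage. Treat 16 hr at 37C/5% CO2, add Amplite, wait 30 min at RT, and read luminescence.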

[3] = qHTS assay for small molecule agonists of the p53 signaling pathway - cell viability (AID 651633; calls by dose curve; further: nearly all actives have a fitted effect of over 30% in size; further: potency means the concentration at half of the fitted maximal effect)
Method in brief: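 p53RE-bla cells, seeded at 4,000 per well and rested 5 h at 37 C/5% CO2, received compounds in DMSO for 16 h at 37 C. CellTiter-Glo was then added, and luminescence was read after 30 min at room temperature to gauge cytotoxicity.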

[4] = qHTS assay for small molecules that induce genotoxicity in human embryonic kidney cells expressing luciferase-tagged ATAD5 - cell viability (AID 651634; calls by dose curve; further: nearly all actives have a fitted effect of over 25% in size)
Method in brief: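 Seeding of 2,000 HEK293T ATAD5-luciferase cells per well preceded pin-tool compound transfer. Plates sat 15.5 hr at 37C under 5% CO2, then fluorescence was read after 30 min with CellTiter-Fluor.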

[5] = qHTS assay to test for compound auto fluorescence at 590 nm (red) in HepG2 cells (AID 720674)
Method in brief: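 Rose Bengal sodium served as the red fluorophore standard. HepG2 monolayers (overnight attachment, MEM with 10% FBS) were exposed to test compounds for 1 hr at 37 C and read at Ex 540/Em 590 nm.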

[6] = qHTS assay to test for compound auto fluorescence at 460 nm (blue) in HEK293 cells (AID 720678)
Method in brief: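 Intrinsic compound fluorescence is recorded in live HEK293 cultures after overnight incubation at 37C, 5% CO2, using excitation 405 nm and emission 460 nm. Values are referenced to triamterene.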

[7] = qHTS assay to test for compound auto fluorescence at 590 nm (red) in HEK293 cells (AID 720679)
Method in brief: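 Red autofluorescence, HEK293 cells: 2,000 cells/well; attach 4-5 hr 37C; add 23 nL cpd or DMSO; incubate o/n 37C 5% CO2; read Ex540/Em590; Rose Bengal sodium reference.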

[8] = qHTS assay to test for compound auto fluorescence at 535 nm (green) in HEK293 cells (AID 720680)
[9] = qHTS assay to test for compound auto fluorescence at 460 nm (blue) in HEK293 cell free culture (AID 720681)
Method in brief: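 Test compounds were pinned into cell-free culture medium (DMEM with 10% FBS) and fluorescence was read directly at Ex/Em 405/460 nm. Signals were expressed as fluorescence equivalents of triamterene, with DMSO vehicle as control.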

[10] = qHTS assay to test for compound auto fluorescence at 535 nm (green) in HEK293 cell free culture (AID 720682)
Method in brief: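 Green-label autofluorescence (485 nm excitation, 535 nm emission) measured on compound added to cell-free culture medium (DMEM, 10% FBS). Output is expressed relative to fluorescein.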

[11] = qHTS assay to test for compound auto fluorescence at 590 nm (red) in HEK293 cell free culture (AID 720683)
Method in brief: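 Tox21 10K library compounds were pinned into cell-free DMEM with 10% FBS and fluorescence was read at excitation 540 nm. Activity is expressed as Rose Bengal sodium equivalency.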

[12] = qHTS assay to test for compound auto fluorescence at 590 nm (red) in HepG2 cell free culture (AID 720684)
Method in brief: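 Red fluorescence (540 nm excitation, 590 nm emission) was measured after compound transfer into cell-free MEM supplemented with 10% FBS. Values are equivalencies against Rose Bengal sodium.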

[13] = qHTS assay to test for compound auto fluorescence at 460 nm (blue) in HepG2 cell free culture (AID 720685)
Method in brief: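 Compound (23 nL) or DMSO pinned into cell-free MEM with 10% FBS; blue fluorescence read at 405/460 nm excitation/emission, expressed as auto-fluorescence equivalency to triamterene.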

[14] = qHTS assay to test for compound auto fluorescence at 535 nm (green) in HepG2 cell free culture (AID 720686)
[15] = qHTS assay to test for compound auto fluorescence at 460 nm (blue) in HepG2 cells (AID 720687)
Method in brief: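 Cells (2,000/well in MEM with 10% FBS) attached overnight at 37 C, then were exposed to compound or DMSO for 1 hr at 37 C, 5% CO2. Fluorescence read at Ex/Em 405/460 nm, expressed as triamterene-equivalent signal.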

[16] = target: Glucocorticoid receptor (Homo sapiens) (UniProt P04150); experiment: qHTS assay to identify small molecule agonists of the glucocorticoid receptor (GR) signaling pathway (AID 720691; active means well fitted activation curve with a large enough effect in the signal ratio in the repeat runs, not every such curve was filed as active; the % refers to the signal ratio)
Method in brief: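 Reporter read-out: fluorescence intensity following 2 h room-temperature LiveBLAzer B/G FRET substrate loading. Prior step: GR-bla HeLa cells held 4 h, then treated 18 h at 37 C.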

[17] = target: Glucocorticoid receptor (Homo sapiens) (UniProt P04150); experiment: qHTS assay to identify small molecule antagonists of the glucocorticoid receptor (GR) signaling pathway (AID 720692; active means well fitted inhibition curve with a large enough effect in the signal ratio in the repeat runs, not every such curve was filed as active; the % refers to the signal ratio; further: potency means the concentration at half of the fitted maximal effect)
Method in brief: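 Dexamethasone (5 nM final) stimulated a stably integrated GRE-beta-lactamase reporter in HeLa cells during 18 h co-incubation with compounds; signal was quantified as fluorescence intensity of B/G FRET substrate after 2 h.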

[18] = qHTS assay for small molecule disruptors of the mitochondrial membrane potential - cell viability (AID 720634; calls by dose curve; further: nearly all actives have a fitted effect of over 20% in size; further: potency means the concentration at half of the fitted maximal effect)
Method in brief: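 Measuring cytotoxicity alongside mitochondrial potential, the screen quantified ATP by luminescence in HepG2 cells after 1 hr compound incubation and a 30 min room-temperature CellTiter-Glo step.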

[19] = qHTS assay for small molecule disruptors of the mitochondrial membrane potential (AID 720635); further: potency means the concentration at half of the fitted maximal effect
Method in brief: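 HepG2 cells (2,000/well) attached overnight at 37C, then took compound for 1 hr at 37C, 5% CO2. Mito-MPS dye was added for 30 min; fluorescence was read at 490/535 nm (monomers) and 540/590 nm (aggregates).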

[20] = qHTS assay to test for compound auto fluorescence at 535 nm (green) in HepG2 cells (AID 720675)

Chain of Glucocorticoid receptor (Homo sapiens) (P04150 whole entry, looked up): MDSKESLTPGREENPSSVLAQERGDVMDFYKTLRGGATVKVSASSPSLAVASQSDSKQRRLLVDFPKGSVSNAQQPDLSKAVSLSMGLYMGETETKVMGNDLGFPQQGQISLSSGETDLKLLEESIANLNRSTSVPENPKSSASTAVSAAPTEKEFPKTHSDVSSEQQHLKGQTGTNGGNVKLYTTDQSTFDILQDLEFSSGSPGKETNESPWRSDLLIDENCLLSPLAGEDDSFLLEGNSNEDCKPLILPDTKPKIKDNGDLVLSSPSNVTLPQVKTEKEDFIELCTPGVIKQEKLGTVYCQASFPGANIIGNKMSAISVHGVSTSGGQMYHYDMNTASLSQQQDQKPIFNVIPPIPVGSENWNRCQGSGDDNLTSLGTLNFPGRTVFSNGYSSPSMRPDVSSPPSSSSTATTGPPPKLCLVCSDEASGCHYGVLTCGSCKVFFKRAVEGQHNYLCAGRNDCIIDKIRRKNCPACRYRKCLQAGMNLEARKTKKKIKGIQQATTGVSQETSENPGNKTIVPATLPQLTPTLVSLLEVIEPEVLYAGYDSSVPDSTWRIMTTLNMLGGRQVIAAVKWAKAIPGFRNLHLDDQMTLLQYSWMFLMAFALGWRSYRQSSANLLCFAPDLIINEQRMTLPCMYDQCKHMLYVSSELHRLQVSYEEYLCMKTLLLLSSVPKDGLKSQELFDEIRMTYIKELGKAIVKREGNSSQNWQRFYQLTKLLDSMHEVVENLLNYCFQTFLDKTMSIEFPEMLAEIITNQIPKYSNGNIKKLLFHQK

Cc1cc(Cl)ccc1OCCCC(=O)O
Potency [1]: inactive
Potency [2]: inactive
Potency [3]: inactive
Potency [4]: inactive
outcome [5]: inactive
outcome [6]: inactive
outcome [7]: inactive
outcome [8]: inactive
outcome [9]: inactive
outcome [10]: inactive
outcome [11]: inactive
outcome [12]: inactive
outcome [13]: inactive
outcome [14]: inactive
outcome [15]: inactive
Potency [16]: inactive
Potency [17]: inactive

CCN(N=O)C(N)=O
Potency [1]: inactive
Potency [2]: inactive
Potency [3]: inactive
Potency [4]: inactive
Potency [18]: inactive
Potency [19]: inactive
outcome [6]: inactive
outcome [7]: inactive
outcome [8]: inactive
outcome [9]: inactive
outcome [10]: inactive
outcome [11]: inactive
outcome [12]: inactive
outcome [13]: inactive
outcome [14]: inactive
Potency [16]: inactive

CN(C)c1ccc(C(=O)c2ccc(N(C)C)cc2)cc1
Potency [1]: 605 nM (active) and 273 nM (active)
Potency [2]: 27 µM (active)
Potency [3]: inactive
Potency [4]: inactive
Potency [19]: 53.9 µM (active)
outcome [5]: inactive
outcome [6]: inactive
outcome [7]: inactive
outcome [8]: inactive
outcome [10]: inactive
outcome [11]: inactive
outcome [12]: inactive
outcome [14]: inactive
Potency [16]: inactive

CNC(=O)N(C)c1nnc(C(C)(C)C)s1
Potency [1]: inactive
Potency [2]: inactive
Potency [3]: inactive
Potency [4]: inactive
Potency [18]: inactive
outcome [6]: inactive
outcome [7]: inactive
outcome [8]: inactive
outcome [9]: inactive
outcome [10]: inactive
outcome [11]: inactive
outcome [12]: inactive
outcome [13]: inactive
outcome [14]: inactive
outcome [15]: inactive

O=[N+]([O-])c1c(Cl)c(Cl)c(Cl)c(Cl)c1Cl
Potency [1]: inactive
Potency [2]: inactive
Potency [3]: inactive
Potency [4]: inactive
Potency [18]: inactive
outcome [20]: inactive
outcome [6]: inactive
outcome [7]: inactive
outcome [8]: inactive
outcome [9]: inactive
outcome [10]: inactive
outcome [11]: inactive
outcome [12]: inactive
outcome [13]: inactive
outcome [14]: inactive
outcome [15]: inactive
Potency [16]: inactive
Potency [17]: 30.9 µM (active)

CC(C)NC(C)C
Potency [1]: inactive
Potency [2]: inactive
Potency [3]: inactive
Potency [4]: inactive
Potency [18]: inactive
Potency [19]: inactive
outcome [6]: inactive
outcome [7]: inactive
outcome [8]: inactive
outcome [9]: inactive
outcome [10]: inactive
outcome [11]: inactive
outcome [12]: inactive
outcome [13]: inactive
outcome [14]: inactive
Potency [16]: inactive
Potency [17]: inactive

CNC(=O)Oc1cccc2c1OC(C)(C)O2
Potency [1]: inactive
Potency [2]: inactive
Potency [3]: inactive
Potency [4]: inactive
Potency [18]: inactive
Potency [19]: inactive
outcome [6]: inactive
outcome [7]: inactive
outcome [8]: inactive
outcome [9]: inactive
outcome [10]: inactive
outcome [11]: inactive
outcome [12]: inactive
outcome [13]: inactive
outcome [14]: inactive
outcome [15]: inactive
Potency [16]: inactive

CCCCCCOC(=O)c1ccccc1C(=O)OCCCCCC
Potency [1]: inactive
Potency [2]: inactive
Potency [3]: inactive
Potency [4]: inactive
Potency [18]: inactive
Potency [19]: 27.9 µM (active)
outcome [6]: inactive
outcome [7]: inactive
outcome [8]: inactive
outcome [9]: inactive
outcome [10]: inactive
outcome [11]: inactive
outcome [12]: inactive
outcome [13]: inactive
outcome [14]: inactive
outcome [15]: inactive
Potency [16]: inactive
Potency [17]: inactive

CCOC(=S)S
Potency [1]: inactive
Potency [3]: inactive
Potency [4]: inactive
Potency [18]: inactive
Potency [19]: inactive
outcome [5]: inactive
outcome [20]: inactive
outcome [6]: inactive
outcome [7]: inactive
outcome [8]: inactive
outcome [9]: inactive
outcome [10]: inactive
outcome [11]: inactive
outcome [12]: inactive
outcome [13]: inactive
outcome [14]: inactive
outcome [15]: inactive

CCC(C)c1cc([N+](=O)[O-])cc([N+](=O)[O-])c1O (stereo not drawn)
Potency [1]: inactive and 864 nM (active)
Potency [2]: inactive
Potency [3]: inactive
Potency [18]: inactive and 1.22 µM (active)
Potency [19]: inactive and 344 nM (active)
outcome [6]: inactive
outcome [7]: inactive
outcome [8]: inactive
outcome [9]: inactive
outcome [10]: inactive
outcome [11]: inactive
outcome [12]: inactive
outcome [13]: inactive
outcome [14]: inactive
outcome [15]: inactive
Potency [16]: inactive
Potency [17]: inactive

CC(O)CCO (stereo not drawn)
Potency [1]: inactive
Potency [2]: inactive
Potency [3]: inactive
Potency [4]: inactive
outcome [5]: inactive
outcome [20]: inactive
outcome [6]: inactive
outcome [7]: inactive
outcome [8]: inactive
outcome [9]: inactive
outcome [10]: inactive
outcome [11]: inactive
outcome [12]: inactive
outcome [13]: inactive
outcome [14]: inactive
outcome [15]: inactive

Cc1ccc(OP(=O)(Oc2ccc(C)cc2)Oc2ccc(C)cc2)cc1
Potency [1]: inactive
Potency [2]: inactive
Potency [3]: inactive
Potency [4]: inactive
Potency [19]: 24.3 µM (active)
outcome [20]: inactive
outcome [6]: inactive
outcome [7]: inactive
outcome [8]: inactive
outcome [9]: inactive
outcome [10]: inactive
outcome [11]: inactive
outcome [12]: inactive
outcome [13]: inactive
outcome [14]: inactive
outcome [15]: inactive
Potency [16]: inactive
Potency [17]: inactive

C#C[C@]1(O)CC[C@H]2[C@@H]3CCC4=CC(=O)CC[C@]4(C)[C@H]3CC[C@@]21C
Potency [1]: inactive
Potency [2]: inactive
Potency [3]: inactive
Potency [4]: inactive
Potency [18]: inactive
outcome [20]: inactive
outcome [6]: inactive
outcome [7]: inactive
outcome [8]: inactive
outcome [9]: inactive
outcome [10]: inactive
outcome [11]: inactive
outcome [12]: inactive
outcome [13]: inactive
outcome [14]: inactive
outcome [15]: inactive
Potency [16]: inactive
Potency [17]: 1.69 µM (active)

CCC(=O)O[C@H]1CC[C@H]2[C@@H]3CCC4=CC(=O)CC[C@]4(C)[C@H]3CC[C@]12C
Potency [1]: inactive
Potency [2]: inactive
Potency [3]: inactive and 61.1 µM (active)
Potency [4]: inactive
Potency [18]: inactive
outcome [5]: inactive
outcome [20]: inactive
outcome [6]: inactive
outcome [7]: inactive
outcome [8]: inactive
outcome [9]: inactive
outcome [10]: inactive
outcome [11]: inactive
outcome [12]: inactive
outcome [13]: inactive
outcome [14]: inactive
outcome [15]: inactive
Potency [16]: inactive
Potency [17]: 5.12 µM (active) and 4.9 µM (active)

ClC1C(Cl)C(Cl)C(Cl)C(Cl)C1Cl (stereo not drawn)
Potency [1]: inactive
Potency [3]: inactive
Potency [4]: inactive
Potency [18]: inactive
outcome [5]: inactive
outcome [20]: inactive
outcome [6]: inactive
outcome [7]: inactive
outcome [8]: inactive
outcome [9]: inactive
outcome [10]: inactive
outcome [11]: inactive
outcome [12]: inactive
outcome [13]: inactive
outcome [14]: inactive

O=[N+]([O-])c1cccc2ccccc12
Potency [1]: inactive
Potency [2]: inactive
Potency [3]: inactive
Potency [4]: inactive
Potency [18]: inactive
outcome [20]: inactive
outcome [6]: inactive
outcome [7]: inactive
outcome [8]: inactive
outcome [9]: inactive
outcome [10]: inactive
outcome [11]: inactive
outcome [12]: inactive
outcome [13]: inactive
outcome [14]: inactive
outcome [15]: inactive
